Drawing on PubChem BioAssay (NCATS), this text covers Potency, activity, negative = cell killing and outcome for six compounds.

Inconclusive results are not listed. A number with no mark means an inactive call. Calls of active or inactive are those of the source. Calls follow the shape of the dose curve; as a rule, active = well fitted curve in the direction sought with a large enough effect; inconclusive = small, poorly fitted or top-dose-only effect, or another doubt; inactive = no such curve, though single readings can be large; an effect the other way counts as inactive or inconclusive. Where a SMILES comes first, the peptide text is derived from it. [ ]: non-standard residue; d: D form. pGlu = O=C1CC[C@@H](C(=O)O)N1; Thz = O=C(O)[C@@H]1CSCN1

One assay deals with MKL-1. Description: qHTS assay to identify novel small-molecules to repurpose for Merkel cell carcinoma treatment (AID 1296009). Also: nearly all actives have a fitted effect of over 60% in size. The conditions noted are these: MCC and control cell lines, CellTiter-Glo viability, 72 h; series mostly up to 46 µM. The method in brief:
(§1)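 72 hr, 37 degree celsius; NPC 8-pt / MIPE 11-pt dose response; compound pinned in DMSO; CellTiter-Glo, 10 min RT, luminescence; normalized to no-cell and DMSO controls.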
In general terms: qHTS replaces the single test concentration by a dilution series.

The test system of a further assay is MKL-2. Described as above. The conditions noted are these: MCC and control cell lines, CellTiter-Glo viability, 72 h; series mostly up to 46 µM. The method in brief: as §1
For orientation: Cellular ATP, detected with luciferase, serves as a proxy for viable cell number.

Another assay deals with UISO. The assay is described as above. The settings on record: MCC and control cell lines, CellTiter-Glo viability, 72 h; series mostly up to 46 µM. The essentials: as §1
In a further assay the test system is WaGa. Described as above. The settings on record: MCC and control cell lines, CellTiter-Glo viability, 72 h; series mostly up to 46 µM. The essentials:
as §1

Another assay has as its system C33A. Description: Primary qHTS to identify gynecologic anti-cancer compounds using libraries of approved drugs and bioactive compounds (AID 1345084). Also: nearly all actives have a fitted effect of over 55% in size. The settings on record: Gynecologic cancer cell panel viability, ATPlite luminescence, 48 h; series mostly up to 57.5 µM. The essentials:
(§2)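 48 h compound exposure at 37 C, 5% CO2; five-point qHTS. ATPlite luminescence readout of cell ATP.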

The test system of another assay is CASKI. Described as above. The settings on record: Gynecologic cancer cell panel viability, ATPlite luminescence, 48 h; series mostly up to 57.5 µM. The method in brief: as §2
In a further assay the test system is Es-2. Described as above. The settings on record: Gynecologic cancer cell panel viability, ATPlite luminescence, 48 h; series mostly up to 57.5 µM. The essentials:
as §2

The subject of a further assay is HeLa. The description is as above. The conditions noted are these: Gynecologic cancer cell panel viability, ATPlite luminescence, 48 h; series mostly up to 57.5 µM. The method in brief: as §2
A further assay has as its system Hek293T. The description is as above. The settings on record: Gynecologic cancer cell panel viability, ATPlite luminescence, 48 h, control line for the selectivity index; series mostly up to 57.5 µM. The method in brief:
as §2

A further assay concerns JEG-3. The assay is described as above. The settings on record: Gynecologic cancer cell panel viability, ATPlite luminescence, 48 h; series mostly up to 57.5 µM. The method in brief: as §2
The subject of the next assay is OV90. The assay is described as above. The settings on record: Gynecologic cancer cell panel viability, ATPlite luminescence, 48 h; series mostly up to 57.5 µM. The essentials:
as §2

The next assay deals with PA-1. The description is as above. The settings on record: Gynecologic cancer cell panel viability, ATPlite luminescence, 48 h; series mostly up to 57.5 µM. The essentials: as §2
A further assay relates to SKOV3. The description is as above. The settings on record: Gynecologic cancer cell panel viability, ATPlite luminescence, 48 h; series mostly up to 57.5 µM. The essentials:
as §2

A further assay deals with Tov-21-G. The assay is described as above. The conditions noted are these: Gynecologic cancer cell panel viability, ATPlite luminescence, 48 h; series mostly up to 57.5 µM. The method in brief:
as §2

Another assay has as its system Tov112D. The assay is described as above. The conditions noted are these: Gynecologic cancer cell panel viability, ATPlite luminescence, 48 h; series mostly up to 57.5 µM. The method in brief:
as §2

The subject of another assay is CAOV3. Described as above. The settings on record: Gynecologic cancer cell panel viability, ATPlite luminescence, 48 h; series mostly up to 57.5 µM. The essentials: as §2
The nature of assay [1]: Drug repurposing screens with cells derived from glioblastoma tumor samples (AID 1345199). Also: nearly all actives have a fitted effect of over 40% in size. Also: potency is read from the fitted curve at half-maximal effect. The settings on record: GBM patient neurospheres viability, ATP luminescence, 48 h. The essentials:
(§3)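 Four patient lines of CD133+ GBM neurospheres were screened at several concentrations; hits were retested in those lines plus three slower-growing GBM lines, using 48-hour treatment and ATP-based viability.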

The next assay has as its system astro. The assay is described as above. The settings on record: viability, ATP luminescence, 48 h; series mostly up to 45.9 µM. The method in brief: as §3
The subject of another assay is NIH3T3. Description: qHTS assay to identify novel small-molecules to repurpose for Merkel cell carcinoma treatment (AID 1296009). Also: nearly all actives have a fitted effect of over 60% in size. The conditions noted are these: MCC and control cell lines, CellTiter-Glo viability, 72 h; at 44.8 µM (top of the series) unless noted. The method in brief: as §1
[2] abbreviates: at 20 µM (top of the series), tumour line C.
The mark [3] stands for this setting: at 21.2 µM (top of the series), tumour line B.
The mark [4] stands for this setting: at 21.2 µM (top of the series), tumour line D.
The mark [5] stands for this setting: at 45.9 µM (top of the series), tumour line B.
Where [6] appears, read: at 45.9 µM (top of the series), tumour line D.
Where [7] appears, read: at 46.1 µM (top of the series), tumour line C.
% is scaled to controls: 0 for no effect and ±100 for the full control effect.

For the compound `CCCCCCCCCCCCOCCO`, the Potency result with MKL-1, in the assay with MKL-2, in the assay with UISO, in the assay with WaGa, in the assay with C33A and with CASKI was “inactive” in each case. Further, the Potency entry in the assay with Es-2, in the assay on HeLa, with Hek293T, in the assay on JEG-3, in the assay on OV90 and with PA-1 was “inactive” throughout. For the same compound, the Potency entry with SKOV3, in the assay on Tov-21-G and with Tov112D was “inactive” in each case.
In the case of `CC(C(=O)O)c1ccc(C(=O)c2ccccc2)s1` (centres undefined), the Potency result in the assay with MKL-1, in the assay with MKL-2, in the assay with UISO, in the assay on WaGa, with C33A and with CAOV3 was “inactive” each time. Besides, the Potency entry in the assay on CASKI, with Es-2, with HeLa, in the assay with Hek293T, in the assay on JEG-3 and in the assay with OV90 was “inactive” throughout. In addition, the Potency entry in the assay with PA-1, with Tov-21-G, in the assay with Tov112D and in the assay on astro was “inactive” throughout. For the same compound, the results for the activity, negative = cell killing in assay [1] (setting [2]), in assay [1] (setting [3]) and in [1] (setting [4]) were -11.8%, -9.92% and 4.8%, respectively.
As to `Cc1ccc(C(=O)c2ccc(CC(=O)O)n2C)cc1`, the Potency result with MKL-1, with MKL-2, with UISO, in the assay on WaGa, with C33A and in the assay on CAOV3 was “inactive” each time. Moreover, the Potency entry in the assay with CASKI, in the assay on Es-2, in the assay with HeLa, in the assay on Hek293T, in the assay with JEG-3 and in the assay with OV90 was “inactive” in each case. In addition, the Potency entry in the assay with PA-1, in the assay with SKOV3, in the assay on Tov-21-G, in the assay with Tov112D and in the assay on astro was “inactive” throughout. Besides, the activity, negative = cell killing was -5.11% in assay [1] (setting [2]); -9.02% in assay [1] (setting [3]); -3.08% in assay [1] (setting [4]); -10.3% in [1] (at 21.3 µM (top of the series), tumour line A).
With `CC(=O)SCC(CC(=O)c1ccc(C)cc1)C(=O)O` (centres undefined), the Potency entry in the assay on MKL-1, with MKL-2, in the assay on UISO, in the assay on WaGa, in the assay with C33A and in the assay with Es-2 was “inactive” throughout. The Potency entry with HeLa, with Hek293T, in the assay with JEG-3, in the assay on OV90, in the assay on Tov-21-G and in the assay on Tov112D was “inactive” in each case. Besides, the activity, negative = cell killing in assay [1] (setting [5]) is -14.9%; in [1] (setting [6]), -21.8%; in assay [1] (setting [7]), 1.92%.
As for `CN1CCN(c2cc3c(nn2)Oc2ccccc2N3C)CC1`, the Potency entry with MKL-1, with MKL-2, in the assay on UISO, with WaGa, in the assay on C33A and with CASKI was “inactive” in each case. For the same compound, the Potency entry in the assay on Es-2, in the assay on HeLa, with JEG-3, in the assay with OV90, with PA-1 and in the assay on SKOV3 was “inactive” throughout. The Potency entry with Tov-21-G, in the assay on Tov112D and in the assay with astro was “inactive” throughout. Moreover, in assay [1] (setting [5]), the activity, negative = cell killing is -7.46%. Moreover, the Potency in assay [1] (tumour line A) is 11.2 µM (active).
Take `O=C1CC[C@@H](C(=O)N2CSC[C@H]2C(=O)O)N1` ([pGlu]-[Thz]-OH): the outcome in the assay with NIH3T3 was inactive. Also, the Potency result in the assay with C33A, with CAOV3, in the assay with CASKI, in the assay on Es-2, with HeLa and in the assay with Hek293T was “inactive” throughout. Moreover, the Potency entry in the assay on JEG-3, with OV90, in the assay with PA-1, in the assay on SKOV3, with Tov-21-G and with Tov112D was “inactive” each time. The activity, negative = cell killing in assay [1] (setting [5]) is -16.5%; in assay [1] (setting [6]) it was -0.509%; in assay [1] (at 46 µM (top of the series), tumour line A), -28.4%; in assay [1] (setting [7]) it was -18.5%.
